SF1 inhibitor – blocks the human nuclear receptor SF-1; Q13285; CHO-K1 Gal4-SF-1 LBD luciferase reporter; inhibition, % at 10 µM; 65,000 compounds, 0.55% hits;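 active = inhibition above the mean inhibition of all tested compounds plus 3 SD, cut at about 48% in these data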;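 note: 0% = SF-1 transfected cells with DMSO and 100% = mock-transfected cells lacking SF-1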
Target sequence (Q13285 whole entry, looked up, the tested form may be a part): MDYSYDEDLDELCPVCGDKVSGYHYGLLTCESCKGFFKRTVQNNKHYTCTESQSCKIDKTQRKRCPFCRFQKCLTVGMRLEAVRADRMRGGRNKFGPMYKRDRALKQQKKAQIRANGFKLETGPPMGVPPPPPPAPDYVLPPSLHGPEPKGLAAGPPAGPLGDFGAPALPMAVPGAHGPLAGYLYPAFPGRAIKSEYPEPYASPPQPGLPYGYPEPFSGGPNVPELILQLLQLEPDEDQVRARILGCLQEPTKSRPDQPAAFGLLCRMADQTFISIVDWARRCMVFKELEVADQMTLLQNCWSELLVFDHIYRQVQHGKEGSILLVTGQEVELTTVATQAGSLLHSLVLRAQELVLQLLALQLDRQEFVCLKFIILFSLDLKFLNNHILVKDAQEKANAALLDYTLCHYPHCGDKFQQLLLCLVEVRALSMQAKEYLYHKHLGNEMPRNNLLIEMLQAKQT
* hit, by the source's call. This excerpt belongs to a sample that is enriched for hits.

SMILES | SF1 inhibitor
Cc1cc(C(=O)CSc2nncs2)c(C)n1-c1ccc2c(c1)OCO2 | -69
COc1cccc2sc(Nc3nc(-c4ccccn4)cs3)nc12 | 96*
CCc1ccc2nc(NC(=O)c3cc(C)on3)sc2c1 | -117
Cc1c(C(=O)O)sc(=S)n1CCOc1ccccc1 | 16
CN(Cc1nc(-c2ccccn2)no1)S(=O)(=O)c1ccc(Cl)cc1 | -4
CCOC(=O)Cn1nnc(-c2cccc(OC)c2)n1 | 6
CCN(CC)c1ccc(NC(=O)C2CC3CCC2C3)cc1 (centres undefined) | -49
COC(=O)Nc1ccc(S(=O)(=O)N2c3ccccc3CCC2C)cc1 (centres undefined) | -5
CCC(C)NC(=O)CCNS(=O)(=O)c1ccc(Br)cc1 (centres undefined) | 1
C=CCn1c(NCCc2ccccc2)nc2c1c(=O)n(C)c(=O)n2C | 42
CCOC(=O)CCNC(=O)Nc1ccc2nc(C)n(Cc3cccc(Cl)c3)c(=O)c2c1 | 6
Brc1ccc(-c2nc(-c3ccccc3)no2)o1 | -63
c1ccc(-c2noc(-c3ccc4c(c3)OCO4)n2)nc1 | 75*
O=C(CN1CCOc2ccccc21)NC1CC1 | -20
Oc1c(CN2CCCCC2)cc(COCc2ccccc2)c2cccnc12 | 89*
CCOC(=O)c1ccc(NS(=O)(=O)c2ccc3[nH]c(=O)[nH]c3c2)cc1 | -6
Cc1c(NS(=O)(=O)CC23CCC(CC2=O)C3(C)C)c(=O)n(-c2ccccc2)n1C (centres undefined) | -10
COC(=O)Sc1nnc(-c2ccc(Br)cc2)o1 | 4
O=C1CCCC2=C1C(c1ccccc1)C1=C(CCCC1=O)O2 | 14
CN(C)CC(C(=O)c1ccccc1)c1ccccc1 (centres undefined) | 68*
c1ccc(-c2nc(N3CCCCCC3)c3ccccc3n2)nc1 | 86*
O=C(COc1ccc(Cl)cc1)NC1CCSC1=O (centres undefined) | -3
Cn1c(=O)c2cn3c(c2n(C)c1=O)C(c1ccccc1)CC(c1ccccc1)=N3 (centres undefined) | -8
CCN1C=CC(=C2C(=O)c3ccccc3C2=O)C=C1 | 80*
Cc1cccc(NC(=O)c2cc3ccccc3o2)c1 | -90
SMILES | SF1 inhibitor
CC(C)C1N=C2c3ccccc3N=C(SCc3cc(=O)n4ccccc4n3)N2C1=O (centres undefined) | 28
COC(=O)CCc1c(C)nn(-c2ccccc2)c1C | -9
c1ccc(-c2cc(N3CCOCC3)nc(-c3ccccc3)n2)cc1 | 2
CN(Cc1ccccc1)C(=O)CCCn1c(=O)[nH]c2cc(Cl)ccc2c1=O | -7
CCC(=O)Nc1nc(C)cc(SCC(=O)OC)n1 | 2
CC(=O)c1c(C)[nH]c(C)c1C(C)=O | 7
Cc1occc1C(=O)Nc1ccc2c(c1)CCC2 | -75
COc1ccc(C(=O)Nc2nnc(C(F)(F)F)s2)cc1 | -57
CC(C)(C)n1ncc2c(=O)n(CC(=O)NCc3ccccc3Cl)cnc21 | -74
CCOC(=O)c1ccc(NC(=O)CSCc2ccco2)cc1 | -5
CCO/C=C/C(O)(CNC(=O)COc1ccccc1F)C(F)(F)F (centres undefined) | 8
COc1cc(NC(=O)CN2C(=O)c3ccccc3C2=O)c(C(=O)O)cc1OC | -4
Cc1nn(-c2ccccc2)c2sc(C(=O)N(CC(=O)NC(C)(C)C)Cc3ccco3)cc12 | -7
O=C(Nc1nnc(C2CCCCC2)s1)c1ccco1 | -70
CCCC(c1nnnn1CCOC)N1CCN(c2cccc(OC)c2)CC1 (centres undefined) | 0
O=C(Nc1nc(-c2ccc(Cl)s2)cs1)c1ccncc1 | 63*
Cc1ccc(C)c(S(=O)(=O)c2c(N)n(/N=C/c3ccco3)c3nc4ccccc4nc23)c1 | 15
CCOC(=O)N1CCN(C(=O)CN2C(=O)CC(C)(C)S(=O)(=O)c3ccccc32)CC1 | -4
CCc1ccc(C(=O)NCc2cccs2)s1 | -70
CS(=O)(=O)c1ccc2nc(NC(=O)c3ccco3)sc2c1 | -74
Cc1ccc(-c2nnc(Nc3ccccc3)o2)cc1 | 68*
CCCCn1c2c(c(=O)n(C)c1=O)C(c1ccc(OC)cc1)N1CCCCCC1=N2 (centres undefined) | 49*
CN(C)C=Nc1ncc2c([nH]c3ccccc32)c1C#N | -16
O=C(NCCCN1CCOCC1)c1csc2c1CCCC2 | 74*
CC1CCc2nc(NC(=O)c3ccco3)sc2C1 (centres undefined) | 64*
SMILES | SF1 inhibitor
CCOC(=O)c1c(C)n(CC(O)c2ccccc2)c2ccc(O)cc12 (centres undefined) | 7
CCCCOc1ccc(OC(=O)c2cccnc2)cc1 | 66*
O=C(O)C1CC=CCC1C(=O)Nc1ccc(S(=O)(=O)N2CCCc3ccccc32)cc1 (centres undefined) | -12
Cc1ccc(C(=O)/C=C/Nc2ccccn2)cc1 | 83*
Fc1ccc(-n2[nH]nnc2=S)cc1N1CCCC1 | 5
O=C(c1ccccc1)n1ccc2ccccc21 | 7
COc1ccc(-n2c(=S)[nH]c3cc(C(=O)NCCCN4CCCC4=O)ccc3c2=O)cc1 | -8
COc1cc2nc(COc3ccc(C#N)cc3)n(CC#N)c(=O)c2cc1OC | 10
O=C(Cn1c(=O)sc2ccccc21)NCCOc1ccccc1F | -10
COc1ccc(C(=O)/C=C/Nc2cccc(C)n2)cc1OC | -88
COc1ccc(Nc2nc(C)c3ccccc3n2)cc1 | -99
COc1cc(C(=O)Nc2ccc(N(C)C)cc2)cc(OC)c1OC | -62
CC(=O)c1c(C)nc2nonc2c1N | 4
Cc1ccnc2ccc(-c3nc4ccccc4o3)cc12 | -56
COc1ccc(CN/C=C2\CCCCC2=O)cc1 | 0
NC(Cc1cccc2nsnc12)C(=O)O (centres undefined) | -5
CCn1c(CNc2cccc(Cl)c2)nnc1SCc1ccccc1 | 13
CCOc1ccc(Nc2cc(C)nc(-n3nc(C)cc3C)n2)cc1 | 65*
O=S(=O)(NCc1cn2ccsc2n1)c1ccc(Oc2ccccc2)cc1 | 52*
CCCCN(CC)CCNS(=O)(=O)c1ccc2c(c1)oc(=O)n2C | -5
O=C(CCC(=O)c1ccc[nH]1)c1ccc(Cl)cc1 | -52
O=C(CS(=O)(=O)c1ccccc1)c1ccc2c(c1)OCCO2 | -52
COc1ccc(S(=O)(=O)N(Cc2ccccc2)Cc2nc3ccccc3c(=O)[nH]2)cc1 | 12
Cc1c(-c2nc(N)nc(Nc3ccccc3)n2)oc2ccccc12 | -162
COc1ccc2c(c1)[nH]c1c(N3CCN(Cc4ccc5c(c4)OCO5)CC3)ncnc12 | 74*
SMILES | SF1 inhibitor
C=CCOC(=O)CN1C(=O)c2ccccc2C1=O | 2
NC(=O)CSc1nnc(-c2ccoc2)o1 | 5
Cn1c(=O)c2c(nc(CN3CCN(C(=O)c4ccco4)CC3)n2Cc2ccc(F)cc2)n(C)c1=O | -12
c1ccc(-c2noc(C3CCCCC3)n2)nc1 | -56
COc1ccc(S(=O)(=O)N(C)CC(=O)NC2CC2)cc1 | -12
COc1ccc(OC)c(NS(=O)(=O)c2ccc(N3CCCC3=O)cc2)c1 | 53*
CN(C)c1nc(N)nc(-c2nc3ccccc3s2)n1 | -54
COc1cc(C2N(c3ccc(Cl)c(Cl)c3)C(=O)C3CCCN32)cc(OC)c1OC (centres undefined) | 2
Cc1ccccc1C(=O)Nc1ccc(Br)cn1 | -82
